SMILES strings stand for the structures. The campaign covered roughly 1,800 compounds. About 410 (23%) were called active. Only a sample is shown. Results with a measured potency or affinity are listed apart. A number with no mark means an inactive call. No rule for the calls is given here.

A short description of this assay: Vero cell cytotoxicity, cytotoxicity control for flavivirus capping enzyme inhibitors (AID 588742). As to conditions: Vero cells viability, cytotoxicity counter-screen; series mostly up to 40 µM; viability: at the top concentration. (The purpose of a counterscreen is to sort out artefacts and off-target activity.)
Usually viability stands for a read-out of living cells in per cent, often relative to untreated cells. Take `N#Cc1c(SC(C(=O)O)c2ccccc2)nc2c(c1-c1cccs1)CCCC2` (stereo not given): the “viability” value is 104%.

Take `CC1=NN(c2nc(-c3ccccc3)cs2)C(=O)C1`: the “viability” value was 100%.

Take `COc1cc(/C=C(\C#N)C(=O)Nc2ccccc2C(=O)O)cc(Cl)c1OC`: the “viability” value was 86.9%.

`COc1ccc2nc3ccccc3nc2c1N`: the “viability” value was 90.1%.

On to `COc1ccc2nc3cccc(OC)c3nc2c1`, for which the “viability” value is 86.4%.

Turning to `COc1cc(N=c2ssnc2Cl)c(OC)cc1Cl`, the “viability” value is 90.8%.

On to `O=C(O)/C(CC(=O)c1ccc(Cl)cc1)=N/Nc1ccc([N+](=O)[O-])cc1[N+](=O)[O-]`, for which the “viability” value is 101%.

In the case of `O=C(c1ccc(NC(=O)C(c2ccccc2)c2ccccc2)cc1)c1ccc(C(=O)O)c(C(=O)O)c1`, the “viability” value is 101%.

Take `CC1=NN(c2ccccc2)C(=O)/C1=C/c1cccs1`: the “viability” value was 98.1%.

For the compound `COc1ccccc1/C=C1/C(=O)N(c2ccccc2)N=C1C`, the “viability” value was 96.3%.

As to `CC(=O)CSc1nsc(SCC(C)=O)c1C#N`, the “viability” value is 96.2%.

Consider `C=CCOc1ccccc1OCC(O)CNC(C)C` (stereo not given), for which the “viability” value is 97.4%.

In the case of `O=C(CN1C(=O)/C(=C2/SC(=S)N(CCS(=O)(=O)O)C2=O)c2ccccc21)Nc1cccc(C(F)(F)F)c1`, the “viability” value was 102%.

`O=[N+]([O-])c1cc(-c2ccccc2)cc([N+](=O)[O-])c1O`: the “viability” value is 96.4%.

`Cc1oc2cc([N+](=O)[O-])c(O)c([N+](=O)[O-])c2c1C(=O)c1ccc(Br)cc1`: the “viability” value was 95.3%.

Turning to `CC(CNC(=O)CN1C(=O)COc2ccc(S(=O)(=O)N3CCCCC3)cc21)c1ccccc1` (stereo not given), the “viability” value is 108%.

Regarding `COc1ccc(-c2ccc(CCC(=O)O)o2)cc1`, the “viability” value was 105%.

Regarding `COC(=O)CCC(=O)OC1(C)C(=O)C2=CN(C3CCCC3)C(c3ccc(OC)cc3)=CC2=C(Br)C1=O` (stereo not given), the “viability” value was 101%.

For the compound `Cc1ccc(C(=O)/C=C/C(=O)O)cc1`, the “viability” value was 105%.

Consider `O=C(O)/C=C/C(=O)c1ccc(O)cc1`, for which the “viability” value is 101%.

Consider `O=C(O)c1[nH]c2ccccc2c1C(c1cc(Br)ccc1O)c1c(C(=O)O)[nH]c2ccccc12`, for which the “viability” value was 97%.

With `Cc1ccc(NCc2cccnc2)c(Br)c1`, the “viability” value was 86.1%.

In the case of `O=C(CC(Nc1cccc(Cl)c1Cl)C(=O)O)c1ccccc1` (stereo not given), the “viability” value is 112%.

For the compound `COc1ccc(C(C2C(=O)CC(C)(C)CC2=O)C2C(=O)CC(C)(C)CC2=O)cc1`, the “viability” value is 97.5%.

As for `CCOC(=O)c1c(C)oc2c1c(CN1CCN(C(=O)OCC)CC1)c(O)c1ccccc12`, the “viability” value was 85.7%.

On to `O=C(O)CN1C(=O)C=CC1=O`, for which the “viability” value was 93.5%.

On to `CCOC(=O)c1c(NC(=O)C2C3C=CC(C3)C2C(=O)O)sc2c1CCC(CC)C2` (stereo not given), for which the “viability” value was 98.6%.

As for `Cc1ccc(/C=C2\SC(=S)N(C(Cc3ccccc3)C(=O)O)C2=O)cc1` (stereo not given), the “viability” value was 90%.

As for `CCOC(=O)C1=C(C)NC2=C(C(=O)C(C(=O)OCC)C(c3ccco3)C2)C1c1ccccn1` (stereo not given), the “viability” value is 101%.

As for `Cc1ccc(C(=O)N/N=C/c2ccc(-c3ccc(Br)cc3[N+](=O)[O-])o2)o1`, the “viability” value is 92.3%.

Consider `C=CCOc1ccc(/C=C2\SC(=S)N(C(C(=O)O)c3ccccc3)C2=O)cc1` (stereo not given), for which the “viability” value is 98.8%.

Turning to `Cc1ccc(Cn2c(=S)[nH]c3ccc(N4CCOCC4)cc3c2=O)o1`, the “viability” value was 90%.

On to `C=CCn1c(=S)[nH]c2scc(-c3ccco3)c2c1=O`, for which the “viability” value was 105%.

Turning to `Cc1ccc(NC(=S)NNc2ccc([N+](=O)[O-])cc2S(=O)(=O)Nc2ccccc2C(=O)O)cc1C`, the “viability” value was 91%.

Take `O=C(O)COc1ccccc1C=NNc1ccc([N+](=O)[O-])cc1S(=O)(=O)Nc1ccc(Cl)cc1`: the “viability” value is 95.3%.

In the case of `CC(C)COCC(O)CCC(=O)NNC(=S)Nc1ccccc1` (stereo not given), the “viability” value was 96%.

Consider `Cc1ccc2ccc(C#N)cc2c1O`, for which the “viability” value was 97.7%.

For `COc1ccccc1-c1cc(C(=O)Nc2sc3c(c2C#N)CCC(C)C3)c2ccccc2n1` (stereo not given), the “viability” value was 89.8%.

With `COc1cc(C(c2c(C(=O)O)[nH]c3ccccc23)c2c(C(=O)O)[nH]c3ccccc23)ccc1OCc1ccccc1`, the “viability” value was 102%.

Turning to `COc1cc(/C=C2\C(=N)N3N=C(N4CCOCC4)SC3=NC2=O)ccc1OC(=O)c1ccccc1`, the “viability” value is 93.8%.

In the case of `Cc1cccc(N2C(=O)C(Cl)=C(N3CCOCC3)C2=O)c1`, the “viability” value was 96.8%.

`COc1ccc(C2C=C(c3ccc(Br)cc3)Nc3nc(N4C(=O)CCC4=O)nn32)cc1` (stereo not given): the “viability” value was 92.4%.

For `Cc1ccc(S(=O)(=O)Nc2ccc3ccccc3c2[N+](=O)[O-])cc1`, the “viability” value was 98.3%.

Turning to `Cc1ccc(C)c(S(=O)(=O)Nc2ccc(O)c3ccccc23)c1`, the “viability” value is 98.5%.

Take `O=C(O)c1ccc(N/N=C/c2cn(Cc3ccccc3F)c3ccccc23)cc1`: the “viability” value was 82.6%.

Turning to `CC(/C=C1\SC(=S)N(NS(=O)(=O)c2ccc(C)cc2)C1=O)=C\c1ccccc1`, the “viability” value is 93.5%.

`Cc1cc([N+](=O)[O-])c(C)cc1-c1ccc(/C=N/NC(=O)c2cccnc2)o1`: the “viability” value was 93.1%.

`Cc1nc2ccc(NC(=O)c3cc([N+](=O)[O-])cc([N+](=O)[O-])c3Cl)cc2s1`: the “viability” value was 109%.

With `CN(C)c1c([N+](=O)[O-])cc(N2C(=O)C=CC2=O)cc1[N+](=O)[O-]`, the “viability” value is 100%.

On to `CCOc1ccc(/C=C2\SC(=S)N(NS(=O)(=O)c3ccccc3)C2=O)cc1OC`, for which the “viability” value is 95.8%.

Consider `O=C(CCN1C(=O)S/C(=C/c2ccccc2)C1=O)Nc1ccc(O)c(C(=O)O)c1`, for which the “viability” value is 100%.

Take `COc1ccc(OC)c(-n2c(-c3ccc(O)cc3O)n[nH]c2=S)c1`: the “viability” value is 108%.

As for `Cc1sc(NC(=O)C2CCCCC2C(=O)O)c(C(N)=O)c1-c1ccc(C(C)C)cc1` (stereo not given), the “viability” value was 97.5%.

In the case of `COC(=O)c1sc(-c2ccc(C(C)(C)C)cc2)cc1NC(=O)c1ccccc1C(=O)O`, the “viability” value is 84%.

With `Cc1sc(NC(=O)C2CCCCC2C(=O)O)c(C(N)=O)c1-c1ccc(C(C)(C)C)cc1` (stereo not given), the “viability” value is 98.8%.

With `O=C(O)CN1C(=O)/C(=C\c2cc(Br)ccc2OCc2ccccc2Cl)SC1=S`, the “viability” value is 86.5%.

As to `Oc1cc(CNCc2ccccc2)c(O)cc1CNCc1ccccc1`, the “viability” value was 91.2%.

Consider `O=C(O)CN1C(=O)/C(=C\c2cccc(OCc3ccc(Cl)cc3)c2)SC1=S`, for which the “viability” value was 89.3%.

Consider `O=[N+]([O-])c1ccc(N/N=C2/CCCCC2c2ccccn2)c([N+](=O)[O-])c1` (stereo not given), for which the “viability” value is 91.9%.

As to `CCCc1nc2nc(C)c(NS(=O)(=O)c3ccc(C4CCCCC4)cc3)c(=O)n2[nH]1`, the “viability” value was 103%.

Turning to `COc1ccc(OC)c(N2C(=O)C(Cl)=C(N3CCOCC3)C2=O)c1`, the “viability” value was 110%.

In the case of `COc1ccc(Cl)cc1/C=C1/C(=O)ON=C1C`, the “viability” value is 93.8%.

In the case of `CN1c2ccccc2C(C)(C)C12C=Nc1c(ccc3ccccc13)O2` (stereo not given), the “viability” value was 92.2%.

As for `O=C(COC(=O)c1ccc(NS(=O)(=O)c2cccs2)cc1O)NC1CCCCC1`, the “viability” value was 87.3%.

Turning to `O=C1CCCc2cc(S(=O)(=O)N3CCC(C(=O)NCc4ccccc4)CC3)ccc2N1`, the “viability” value was 96.7%.

On to `C=CCN1C=C2C(=O)C(C)(OC(=O)c3cnc4ccccc4n3)C(=O)C=C2C=C1/C=C/COC` (stereo not given), for which the “viability” value is 107%.

In the case of `COC/C=C/C1=CC2=CC(=O)C(C)(OC(=O)c3cnc4ccccc4n3)C(=O)C2=CN1C1CC1` (stereo not given), the “viability” value is 93.5%.

As to `CCc1ccccc1N1C(=O)C(Cl)=C(N2CCOCC2)C1=O`, the “viability” value is 89.8%.

For the compound `Cc1ccccc1N1C(=O)C(Cl)=C(N2CCOCC2)C1=O`, the “viability” value is 90.7%.

Turning to `Cc1ccc(Nc2cc(C)c(O)c(C)c2)cc1`, the “viability” value was 92.6%.

`Cc1ccc(S(=O)(=O)Nc2nc3ccccc3nc2NCc2ccco2)cc1`: the “viability” value is 105%.

On to `CC(C)C[C@H]1CN=C(Nc2ccccc2)N1CC(C)C`, for which the “viability” value is 96.1%.

On to `Cc1ccc(OCC(=O)c2ccc(Cl)s2)c([N+](=O)[O-])n1`, for which the “viability” value is 95.8%.

On to `CCOc1ccc2c(c1)C(C)=CC(C)(C)N2C(=O)Nc1ccccc1`, for which the “viability” value was 99.6%.

In the case of `O=c1[nH]c(/C=C/c2cccc([N+](=O)[O-])c2)c([N+](=O)[O-])c(=O)[nH]1`, the “viability” value was 103%.

For the compound `CN1C(=O)/C(=C/c2cccc([N+](=O)[O-])c2)C(=O)N1c1ccccc1`, the “viability” value was 99.7%.

Consider `Cc1cc(C)cc(NC(=S)N(Cc2ccc(Cl)cc2)Cc2ccc(C(=O)O)cc2)c1`, for which the “viability” value was 86.2%.

Consider `CSC1=C(C#N)C(=O)NC(c2ccccc2O)S1` (stereo not given), for which the “viability” value is 102%.

With `Cc1ccc(OCc2ccc(C(=O)Nc3nccs3)o2)cc1C`, the “viability” value was 103%.

Consider `CCn1c(C)[n+](CCCS(=O)(=O)[O-])c2cc(Cl)c(Cl)cc21`, for which the “viability” value is 106%.

As for `O=S(=O)(O)c1cccc2cccc(Nc3ccccc3)c12`, the “viability” value is 93.8%.

On to `COc1ccc(/C=C2/SC(=S)N(NS(=O)(=O)c3ccc(C)cc3)C2=O)cc1`, for which the “viability” value is 96.9%.

With `CCC(COC)Oc1cc(NCc2ccccc2)c2ncn(C(C)C)c2c1` (stereo not given), the “viability” value is 85.8%.

Turning to `CCCCC1=CC2=C(c3ccco3)C(=O)C(C)(OC(=O)c3ccc(OC)cc3)C(=O)C2=CN1CC1CC1` (stereo not given), the “viability” value was 83.4%.

As to `O=c1nc(/C=C/c2cc([N+](=O)[O-])ccc2Cl)cc(C(F)(F)F)[nH]1`, the “viability” value was 103% [at 20 µM].

Consider `Cc1cc(SCC(=O)c2cccc([N+](=O)[O-])c2)nc(=O)[nH]1`, for which the “viability” value was 97.7%.

As for `Cc1[nH]n(-c2ccccc2)c(=O)c1C(c1cccc([N+](=O)[O-])c1)c1c(C)[nH]n(-c2ccccc2)c1=O`, the “viability” value is 85.4%.

As to `Cc1ccc(S(=O)(=O)NN2C(=O)/C(=C/c3cccs3)SC2=S)cc1`, the “viability” value was 98.3%.

For `CC1=NN(c2ccccc2)C(=O)C1=Cc1ccccc1`, the “viability” value is 104%.

Turning to `COc1cc(NC(=O)c2ccco2)c(OC)cc1NC(=O)CCC(=O)Nc1cc(C)ccc1C`, the “viability” value is 101%.

Regarding `COc1cc(/C=C2/SC(=S)N(CC(=O)O)C2=O)ccc1OCC(=O)Nc1ccc(C)c(C)c1`, the “viability” value was 97.2%.

For `CCOC(=O)/C(=C\c1cn(C)c2ccccc12)[N+](=O)[O-]`, the “viability” value is 95.5%.

As for `CCOc1cc(/C=C2\C(=O)ON=C2c2ccccc2)ccc1OC`, the “viability” value was 103%.

With `O=C1C(Cl)=C(N2CCOCC2)C(=O)N1c1ccccc1`, the “viability” value is 94.5%.

On to `Cc1cc(NS(=O)(=O)c2ccc(Nc3nc(-c4sc(N)nc4C)cs3)cc2)no1`, for which the “viability” value was 95.2%.

Regarding `CCc1sc(C(C2C(=O)CC(C)(C)CC2=O)C2C(=O)CC(C)(C)CC2=O)cc1[N+](=O)[O-]`, the “viability” value was 97%.

In the case of `Cc1ccc(CNC(=O)CSc2n[nH]c(N)n2)cc1`, the “viability” value is 94.2%.

For the compound `CCCCC(NC(=O)Cc1c(C)c2cc3c(-c4ccccc4)coc3c(C)c2oc1=O)C(=O)O` (stereo not given), the “viability” value was 94.3%.

Regarding `Oc1ccc(N=Nc2ccccc2-c2nn[nH]n2)c(O)c1`, the “viability” value is 98.7%.

On to `CC(C)OP(=O)(OC(C)C)C1(NS(=O)(=O)c2ccc(Cl)cc2)C=C(Cl)C(=O)C(Cl)=C1`, for which the “viability” value is 89.6%.

The values above are taken from PubChem BioAssay AID588742 (Southern Research Specialized Biocontainment Screening …, 2011).
